In PubChem BioAssay AID485270 (The Scripps Research Institute Molecular Screening Center, 2010) one finds inhibition data, which are given here for 58 compounds.

Among all 330,000 compounds or so, about 5,800 (1.8%) were called active. For the sample, actives were picked, then their nearest neighbours and some compounds at random. Values without a mark were called inactive. No stated cut-off is given here; in the data, active means inhibition mostly above about 38% (no sharp cut-off); inactive means mostly below about 40%.

For the assay, the target named is Orexin/Hypocretin receptor type 1 (Homo sapiens) (UniProt O43613). The experiment in a line: blocks the human orexin 1 receptor (AID 485270).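 Further: 0% = agonist challenge alone and 100% = reference antagonist.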 The following applies: OX1R-expressing cells, FRET antagonist read-out; at 6.6 µM; hits give high values.
Sequence of Orexin/Hypocretin receptor type 1 (Homo sapiens) (O43613 whole entry, looked up): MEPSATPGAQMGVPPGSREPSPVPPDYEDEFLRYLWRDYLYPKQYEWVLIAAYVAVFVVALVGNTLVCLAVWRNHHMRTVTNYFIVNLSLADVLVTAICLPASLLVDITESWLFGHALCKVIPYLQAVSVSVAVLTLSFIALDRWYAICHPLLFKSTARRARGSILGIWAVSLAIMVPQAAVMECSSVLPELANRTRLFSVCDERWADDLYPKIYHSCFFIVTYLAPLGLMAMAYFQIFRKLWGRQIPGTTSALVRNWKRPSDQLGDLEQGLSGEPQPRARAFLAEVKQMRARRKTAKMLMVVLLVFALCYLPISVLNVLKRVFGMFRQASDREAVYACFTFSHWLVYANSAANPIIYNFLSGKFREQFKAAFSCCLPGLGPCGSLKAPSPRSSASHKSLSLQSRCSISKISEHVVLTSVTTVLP
In general, inhibition refers to the drop in the measured response relative to a control, in per cent. Regarding `CCOC(=O)CCCCCC(=O)Nc1ccc2c(c1)CC(=O)N([C@@H](C)CO)C[C@H](C)[C@@H](CN(C)Cc1ccccc1)O2`, the inhibition was 0.83%. For `CCN(CC(=O)NC(C)C)C(=O)c1cc(S(=O)(=O)N2CCCCC2)ccc1N1CCCCC1`, the inhibition was 4.56%. Consider `Cc1ccc(NC(=O)C2CC2)cc1S(=O)(=O)N1CCOCC1`, for which the inhibition was 5.49%. In the case of `CCOc1cc(/C=N/NC(=O)c2cccc(S(=O)(=O)N3CCOCC3)c2)ccc1OCC(=O)N(C)C` it was 10%; in that of `Cc1occc1C(=O)Nc1cccc(S(=O)(=O)N2CCOCC2)c1`, 4.81%. For `CN1C(=O)/C(=N/OC(=O)c2ccccc2Br)c2ccccc21` the value was 14%. For `O=C(O)C(NS(=O)(=O)c1cccc2nsnc12)c1ccccc1` (stereo not drawn) the value was 40.5%; for `O=C(OCC(=O)N1CCN(c2ccccc2)CC1)c1ccc([N+](=O)[O-])s1`, 42.6% (active). Take `CCCC(=O)Nc1ccc2c(c1)nc(CCNC(=O)c1ccco1)n2C`: the inhibition is 7.62%.

Take `COc1ccc(N2CC(C(=O)NCCN3C(=O)S/C(=C\c4cccnc4)C3=O)CC2=O)c(OC)c1` (stereo not drawn): the inhibition is 153% (active). In the case of `O=C(COc1cccnc1[N+](=O)[O-])Nc1ccc(Cl)cc1F` it was 9.99%; in that of `O=C(COc1ccc([N+](=O)[O-])cc1Cl)Nc1ccc2[nH]c(=O)[nH]c2c1`, 9.15%; in that of `Cc1ccc(C(=O)NNC(=O)c2ccc3c(c2)OCCO3)cc1`, 8.1%. As to `COc1cccc(C(=O)NC(=O)Nc2nc(C)cc(C(F)(F)F)n2)c1`, the inhibition is 64.4% (active). Regarding `O=C(N[C@H]1C/C=C\C(c2ccc(F)cc2)N(Cc2ccccc2)C(=O)C1)OCC1c2ccccc2-c2ccccc21` (stereo partly drawn), the inhibition is 14.6%. For `CNc1ccc(NC(C)=O)cc1[N+](=O)[O-]` the value was 59.9% (active); for `Cc1ccc(N(CC(=O)Nc2cc(C)cc(C)c2)S(=O)(=O)c2cccc3nonc23)cc1`, 46.5% (active).

For the compound `Cc1noc(C)c1S(=O)(=O)N(C)C[C@H]1Oc2c(NC(=O)Nc3ccc4c(c3)OCO4)cccc2C(=O)N([C@H](C)CO)C[C@@H]1C`, the inhibition is 2.76%. In the case of `COC(=O)[C@]1(Cc2ccccc2)N[C@H](CN(C)S(=O)(=O)c2ccc(OC(F)(F)F)cc2)[C@@H]2C(=O)N(C)C(=O)[C@@H]21`, the inhibition is 5.12%. In the case of `CC(=O)c1ccc(-c2nnc(CCC(=O)N(C)Cc3cnc4ccccn34)o2)s1` it was 40.1% (active).

`COc1ccc2c(Cl)c(C(=O)NCc3ccco3)sc2c1`: the inhibition was 5.49%. `COc1ccc2nc3n(c(=O)c2c1)-c1ccc(Cl)cc1C(=O)NC3Cc1ccccc1` (stereo not drawn): the inhibition was 7.22%. In the case of `CCOCN(C(=O)Cn1c(C(C)O)nc2ccccc21)c1c(C)cccc1CC` (stereo not drawn), the inhibition was 24%.

For `CCOC(=O)C1CCN(C(=O)CN2C(=O)NC(C)(c3ccc4cc(OC)ccc4c3)C2=O)CC1` (stereo not drawn), the inhibition is 9.95%. Take `COCCCNC(=S)NC(=O)c1ccc([N+](=O)[O-])cc1`: the inhibition was 89.6% (active). For the compound `CC(C#N)OC(=O)c1cccnc1SCC(=O)Nc1ccc2c(c1)OCO2` (stereo not drawn), the inhibition was 8.21%. Turning to `CN[C@H](C(=O)NC[C@H]1O[C@@H](n2cnc3c(N)ncnc32)[C@H](O)[C@@H]1O)[C@@H](C)OCc1ccccc1`, the inhibition was 5.21%. For `COc1ccccc1NC(=O)COC(=O)CNC(=O)C1CCCCC1`, the inhibition was 5.3%.

As to `CCN(CC)c1ccc(/C=N/NC(=O)CNC(=O)c2cccnc2)cc1`, the inhibition is 3.18%. For the compound `COc1ccc(CN2C(CC(=O)Nc3cccnc3)c3ccc(C(F)(F)F)cc3S2(=O)=O)cc1` (stereo not drawn), the inhibition was 12.3%. On to `Cc1c(NC(=O)CN(C)CC(=O)Nc2ccc(F)c(F)c2F)c(=O)n(-c2ccccc2)n1C`, for which the inhibition was 4.65%.

`COC(=O)COc1cccc2c(=O)n(CC(=O)NCCc3ccc(OC)c(OC)c3)ccc12`: the inhibition was 1.07%.

As to `COc1ccc2ccccc2c1/C=N/NC(=O)c1cc(C)[nH]n1`, the inhibition was 39.3%. In the case of `O=C(C1CC1)N1N=C2CCCCC2C1(O)C(F)(F)F` (stereo not drawn) it was 5.9%; in that of `COc1cc(Cl)c(C)cc1NC(=O)CSc1nnc(-c2cccnc2)n1Cc1ccco1`, 15.5%; in that of `Cc1ccccc1NCC(=O)N/N=C\c1ccc([N+](=O)[O-])s1`, 20.9%.

In the case of `CC(C)(C)c1ccc(C(=O)NCC(=O)OCN2C(=O)c3ccccc3C2=O)cc1`, the inhibition is -0.82%. For `CC(NS(=O)(=O)c1ccc(OCC(=O)N2CCCC2)cc1)c1ccccc1` (stereo not drawn) the value was 2.37%; for `CCn1c(SCC(=O)c2ccc(Cl)s2)nnc1-c1cccs1`, 26.9%; for `O=C(COC(=O)/C=C/c1ccc(Br)o1)Nc1cccc(S(=O)(=O)N2CCOCC2)c1`, 4.21%. For `C[C@H]1CN([C@@H](C)CO)C(=O)Cc2cc(NS(C)(=O)=O)ccc2O[C@@H]1CN(C)CC1CC1`, the inhibition is 1.83%.

As to `Cc1ccc(C)c(NS(=O)(=O)c2c(C)[nH]c(C)c2C(=O)N2CCCCC2)c1`, the inhibition is 49.2% (active). In the case of `COc1cccc(CC(=O)OCC(=O)NCc2ccc3c(c2)OCO3)c1` it was 4.94%.

For the compound `O=[N+]([O-])c1cccc2ncccc12`, the inhibition was 22.2%. In the case of `O=C(CSc1nnc(-c2ccncc2)o1)Nc1cccc(Cl)c1` it was 4.25%; in that of `O=S(=O)(NCC1CN(S(=O)(=O)c2ccc3c(c2)OCCO3)C1)c1c(F)cccc1F`, 3.02%. For `Cc1cccn2c(=O)c3cc(C(=O)NCCN4CCOCC4)c(=N)n(Cc4cccnc4)c3nc12` the value was 69.1% (active); for `O=C(Cc1ccc2c(c1)CCCC2)Nc1ccccc1Cl`, 6.59%; for `O=C(CCC(=O)c1cccs1)Nc1nc2ccccc2s1`, 6.48%. As to `COc1ccc(S(=O)(=O)Nc2cccc3c2O[C@H](CN(C)S(=O)(=O)c2ccc(OC)cc2)[C@@H](C)CN([C@H](C)CO)C3=O)cc1`, the inhibition was -2.59%. As for `O=c1ccc2c(-c3ccccc3S(=O)(=O)O)c3ccc(O)c(O)c3oc-2c1O`, the inhibition was 55.9% (active). For `CCN(CC)c1ccc(C(=O)c2cnc(/N=C/N(C)C)s2)cc1` the value was 66.5% (active). For `Nc1cccnc1Sc1ccccc1` the value was 15.4%; for `CN(C)C(=O)CCc1ccc2c3c([nH]c2c1)[C@]1(CCC2CCCC2)[C@@H](C(=O)N2CCOCC2)C[C@H](CC(=O)NCc2ccco2)C(=O)N1CC3`, 5.29%; for `Cc1ccc(-n2c(C)cc(C(=O)CSc3nnc4ccccn34)c2C)cc1`, 12.3%. For `O=C(NCCc1c[nH]c2ccccc12)c1cc2ccccc2oc1=O` the value was 1.13%. For `COc1ccc(NC(=O)CSc2nnc(-c3cccs3)n2Cc2ccco2)cc1OC`, the inhibition is 41.6% (active).

In the case of `CCC1CCCCN1C(=S)NC(=O)c1ccco1` (stereo not drawn), the inhibition was 0.14%.
